Screens: PubChem BioAssay, National Center for Advancing Translational Sciences (NCATS)
Most compounds without a hit are left out; they make up all but 2.9% or so of the library.
p53 reactivation: restores transcriptional activity of mutant p53; H1299 p53-A138V BP100-luciferase reporter, luminescence, 24 h; Potency, µM (titrated, usually from 92.2 µM), for inactives: at the highest dose activity change, positive = activation, usual class: activators; hit rate 0.063% among 320,000; AID 504706; further: potency means the concentration at half of the fitted maximal effect; % of control where 0% means no effect; nearly all actives have a fitted effect of over 45% in size
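H1299 (p53-null), stable ts p53-A138V + BP100-Luc; 1000 cells/well, Opti-MEM/10% FBS; cpd 4 pt, 1:5; 24 h, 37 deg C, 5% CO2; detection reagent 10 min RT; luminescence.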
ClpP mod: qHTS Assay for Activators of ClpP; ATP-dependent Clp protease proteolytic subunit (Bacillus subtilis (strain 168)), P80244; purified B. subtilis ClpP, FRET peptide cleavage, 20 min; Potency, µM (series often up to 57.5 µM), for the others: top-dose activity change, negative = active; hit rate 1.9% among 340,000; AID 651965, 2013; active means well fitted falling curve with a large enough effect; inconclusive means small, poorly fitted or top-dose-only effect; inactive means no such curve, though single readings can be large or run the other way; further: potency means the concentration at half of the fitted maximal effect; the source files actives as falling curves though it sought activators and does not explain the sign; nearly all actives have a fitted effect of over 65% in size
Target sequence (P80244 whole entry, looked up): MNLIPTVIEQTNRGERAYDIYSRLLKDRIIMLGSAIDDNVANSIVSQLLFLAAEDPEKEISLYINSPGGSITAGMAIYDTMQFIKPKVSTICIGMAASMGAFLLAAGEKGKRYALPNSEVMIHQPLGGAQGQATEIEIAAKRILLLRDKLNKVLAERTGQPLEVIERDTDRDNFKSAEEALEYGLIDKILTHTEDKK
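Buffer: 100 mM Tris/HCl pH8, 100 mM KCl, 0.05% low protease BSA, 2.5% glycerol, 0.01% Tween-20. ClpP 10 microg/mL final; 20 min RT; delta FRET normalized to ADEP and DMSO controls.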
GLP1R cytotox: cytotoxic in the GLP-1 receptor inverse agonist counter-screen. HEK293 cAMP-luciferase reporter cells, luminescence, 24 h. Potency, µM (titrated, usually from 38.3 µM), inactives show top-dose activity change, negative = inhibition, most hits filed as inhibitors. hit rate 0.13% among 410,000. AID 624418;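 further: loss of luciferase light is scored as toxicity; potency means the concentration at half of the fitted maximal effect; on the % scale 0 is the no-effect control and ±100 the full control effect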
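Seeding density was 200 cells/uL; after overnight-length (12 h) culture, 23 nL compounds went on for 24 h at 37 °C. Readout used a luciferase detection reagent, luminescence taken after 12 min at room temperature.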
LDHA block: blocks human lactate dehydrogenase A; P00338; hit rate 0.15% among 480,000; purified LDHA, NADH/diaphorase-resazurin fluorescence; hits give low values; activity change, % (values are at about 110 or 230 µM); in the data active means activity change below about -30%; inconclusive means mostly about -25% to -30%;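 further: plate controls were DMSO wells for no effect and wells without enzyme for full effect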
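Enzyme activity of human lactate dehydrogenase 5 (2 nM; 0.06 mM NADH, 0.2 mM pyruvate, 5 min, RT) is measured via a resazurin/diaphorase fluorescence readout of residual NADH.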
GLP-1R agonist: activates the human GLP-1 receptor | hit rate 0.007% among 380,000 | HEK293 GLP-1R CRE-luciferase, luminescence, 4-6 h; cells express a hypersensitive GLP-1R form | Potency, µM (titrated, usually from 45.6 µM), without a hit: at the highest dose activation, usual class: activators | P43220; further: potency means the concentration at half of the fitted maximal effect; % of control where 0% means no effect
GLP1R inv ag: GLP-1 receptor (human) inverse agonism; P43220; AID 624417; HEK293 GLP-1R CRE-luciferase, luminescence, 24 h; GLP-1R form is constitutively active; hit rate 1.6% among 410,000; Potency, µM (top dose mostly 38.3 µM), for inactives: at the highest dose activity change, negative = inhibition, actives largely listed as inhibitors; further: potency means the concentration at half of the fitted maximal effect; on the % scale 0 is the no-effect control and ±100 the full control effect; nearly all actives have a fitted effect of over 55% in size
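Seeding at 200 cells/uL, 12 h culture, 24 hr compound treatment, then luciferase reagent and a luminescence read; cells are HEK293 stably expressing a constitutively active GLP-1R plus cAMP-responsive luciferase.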
* marks the source's active call; other numbers are inactive results; ? = inconclusive; / = not tested or not shown. Unless noted, the call rests on the fitted dose curve; in most records, active means well fitted curve in the direction sought with a large enough effect; inconclusive means small, poorly fitted or top-dose-only effect, or another doubt; inactive means no such curve, though single readings can be large; an effect the other way counts as inactive or inconclusive.

SMILES	p53 reactivation	ClpP mod	GLP1R cytotox	LDHA block	GLP-1R agonist	GLP1R inv ag
CCc1ccc(C(C)NC(=S)NCc2ccc(F)cc2)cc1 (centres undefined)	3.7%	-2.9%	?	-1.0	8.3%	?
Clc1ccc(CCNc2ncnc3c2c(-c2ccccc2)cn3-c2ccccc2)cc1	/	20µM*	-3.4%	-2.0	/	?
CCn1c(/C=C/c2ccccc2)nc2ccccc21	21.1%	14.1µM*	-14.0%	-1.1	-0.6%	?
FC(F)(F)c1nc2ccccc2n2c(-c3ccc(Cl)cc3)nnc12	1.2%	12.6µM*	10.4%	-0.7	-15.3%	?
COc1ccc2nc(C)cc(Nc3ccccc3O)c2c1	-4.1%	0.0%	?	3.2	-1.0%	?
Cc1cc(C)c2nc(N(CCCN(C)C)C(=O)c3ccc(S(=O)(=O)N4CC(C)OC(C)C4)cc3)sc2c1 (centres undefined)	-0.4%	2.1%	11.3%	-2.5	-8.0%	10µM*
COc1cc(C)c2ccccc2n1	/	-15.6%	/	/	/	/
CCOC(=O)C1=C(c2ccccc2)Nc2ncnn2C1c1ccc(C(=O)O)cc1 (centres undefined)	0.7%	/	0.6%	-0.8	-0.9%	12.8%
Cc1cccc(-c2cc3nc4c(c(NCc5ccco5)n3n2)CCCC4)c1	?	28.2µM*	29.9%	-1.3	11.6%	?
CC1CCCCN1C(=O)CSc1nc(C2CC2)nc2ccccc12 (centres undefined)	5.2%	/	?	-10.7	16.4%	7.94µM*
Clc1ccc2c(N/N=C/c3cccc(Br)c3)ccnc2c1	-10.0%	7.2%	?	-7.1	-2.9%	12.6µM*
CCOC(=O)NC1(C(F)(F)F)NC(=O)N(c2ccc(F)cc2)C1=O (centres undefined)	-1.8%	35.5µM*	6.9%	-7.2	-13.2%	2.7%
CCOC(=O)c1cc(-c2ccc(C#N)cc2)nc2c1c(C)nn2CCC#N	-1.9%	?	-14.5%	-8.7	0.4%	26.5%
COc1ccc(Cl)cc1NC(=O)C(C)N(C)Cc1ccc(C(F)(F)F)cc1 (centres undefined)	8.1%	-4.2%	63.2%	3.8	8.9%	8.91µM*
Cc1ccc(C(=O)N/N=C\c2ccc[nH]2)cn1	14.7%	-0.6%	-17.2%	-0.2	-2.5%	9.3%
CCN(C(=O)CSc1nnnn1C)C1CCCCC1	-2.1%	1.2%	-5.9%	-6.5	-4.3%	17.4%
CCCC(c1nnnn1CC(=O)OCC)N(Cc1cc2ccc(C)cc2[nH]c1=O)C1CCCC1 (centres undefined)	-0.8%	17.8µM*	19.2%	-3.8	8.6%	11.6%
O=C(Cc1coc(-c2ccccc2)n1)NC1CCCC1	/	/	/	0.6	/	/
c1ccc(COc2cccc(-c3cc4nc(NCCOc5ccccc5)ccn4n3)c2)cc1	/	4.2%	5.6%	-10.1	3.0%	10µM*
Cc1ccc(Cn2c(C(C)Nc3nc(-c4ccc(F)cc4)cs3)nc3cc(C(F)(F)F)ccc32)cc1 (centres undefined)	/	0.1%	-13.9%	0.0	-0.4%	10µM*
CCC(C)n1c(/C=C/c2ccccc2)nc2ccccc21 (centres undefined)	6.5%	3.3%	?	3.1	28.1%	?
CN1CCN(C(CNS(=O)(=O)c2ccc([N+](=O)[O-])cc2)c2ccc(F)cc2)CC1 (centres undefined)	-6.8%	1.2%	-0.8%	7.6	-12.2%	11.2µM*
Cc1ccc2cccc(SCC(=O)NCc3ccco3)c2n1	-4.1%	14.1µM*	0.4%	-3.8	0.5%	5.7%
COc1ccc(-c2noc(CCC(=O)NC3CCN(Cc4ccccc4)CC3)n2)cc1	1.7%	2.3%	-11.7%	-1.6	0.7%	?
Cn1cccc1C(=O)NCC(c1ccc(F)cc1)N1CCOCC1 (centres undefined)	-3.9%	-1.4%	0.0%	-5.7	0.8%	1.8%
Cc1cc(C)n2nc(C(=O)OCC(=O)Nc3ccc4c(c3)OCCO4)nc2n1	0.3%	-4.2%	-1.5%	-1.3	-2.3%	3.4%
